For seven sequences, PBM binding z-score results are on record in the supplement of paper PMC6555819.

Holding throughout (assay): PBM binding z-score (relative to random genomic background probes); higher = stronger binding; sequences stand for … in GC…GCGATTGACAGCGTAGAATGAAGG
For assay [1], the system named is FXR:RXRa (NR concentration 270 nM, RXRa partner concentration 90 nM). An outline of the steps:
(§1)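 Regression normalization was applied to scanned fluorescence from custom Agilent 4×180K protein-binding microarrays. Before scanning, arrays were incubated 1 h with ligand-free nuclear receptor dimers, and binding was detected with antibodies against each partner (one per run). Binding z-scores use the random background probes as reference.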

The test system of assay [2] is LXRa:RXRa (NR concentration 270 nM, RXRa partner concentration 90 nM). Summed up: as §1
Assay [3] deals with LXRa homodimer (NR concentration 270 nM). Summed up:
as §1

Assay [4] deals with LXRb homodimer (NR concentration 270 nM). Summed up: as §1
Assay [5] concerns PPARa:RXRa (NR concentration 270 nM, RXRa partner concentration 90 nM). Summed up: as §1
In assay [6] the test system is PPARg:RXRa (NR concentration 180 nM, RXRa partner concentration 90 nM). Summed up:
as §1

The subject of assay [7] is PPARg:RXRa 270nM:90nM, anti-RXR (NR concentration 270 nM, RXRa partner concentration 90 nM). Summed up:
as §1

Assay [8] deals with PPARg:RXRa 30nM:10nM, anti-RXR (NR concentration 30 nM, RXRa partner concentration 10 nM). An outline of the steps: as §1
The test system of assay [9] is PPARg:RXRa 90nM:30nM, anti-RXR (NR concentration 90 nM, RXRa partner concentration 30 nM). Summed up:
as §1

Assay [10] relates to PPARg:RXRa DBDmut IVT, anti-RXR (DBD mutation: RXRa K156A/R161A, NR concentration 270 nM, RXRa partner concentration 90 nM). An outline of the steps:
as §1

The subject of assay [11] is PPARg:RXRa IVT, anti-PPARg (NR concentration 270 nM, RXRa partner concentration 90 nM). An outline of the steps: as §1
The subject of assay [12] is PPARg DBDmut:RXRa IVT, anti-PPARg (DBD mutation: PPARg1 K132A/R137A, NR concentration 270 nM, RXRa partner concentration 90 nM). An outline of the steps: as §1
For assay [13], the system named is PPARg DBDmut IVT, anti-PPARg (DBD mutation: PPARg1 K132A/R137A, NR concentration 270 nM). Summed up:
as §1

Assay [14] relates to PPARg homodimer (NR concentration 180 nM). Summed up: as §1
Assay [15] concerns PXR:RXRa (NR concentration 270 nM, RXRa partner concentration 90 nM). Summed up: as §1
The subject of assay [16] is PXR homodimer (NR concentration 270 nM). Summed up:
as §1

Assay [17] concerns RARa:RXR (NR concentration 270 nM, RXRa partner concentration 90 nM). Summed up:
as §1

The test system of assay [18] is RARa homodimer (NR concentration 270 nM). An outline of the steps: as §1
The subject of assay [19] is RARb:RXRa (NR concentration 270 nM, RXRa partner concentration 90 nM). An outline of the steps: as §1

Turning to ACTCGGAGGACAAAGGTGAGAGCTACGCCAGTGA, the PBM binding z-score in assay [1] was 0.567; in assay [2] it was 0.58; in [3], -0.14; in [4] it was -0.434; in [5], 2.81; in assay [6], 4.53. In addition, the PBM binding z-score in assay [7] was 5.16; in assay [8], 3.49; in assay [9] it was 5.42; in assay [10] it was 0.595; in [11], 2.19; in assay [12], -0.781. The PBM binding z-score is -0.86 in assay [13]; 0.6 in assay [14]; 0.477 in assay [15]; -0.385 in assay [16]; 1.24 in assay [17]; -0.258 in [18]. This sequence also had a PBM binding z-score in [19] of 2.37.

Turning to CATAGTTGGTCAAGGTCACACACGCTATAGGTAC, the PBM binding z-score worked out at 4.26 in assay [1]; 4.07 in assay [2]; 1.83 in assay [3]; 1.1 in assay [4]; 4.12 in assay [5]; 3.78 in assay [6]. Moreover, the PBM binding z-score in assay [7] stood at 3.92; in assay [8] it was 1.88; in assay [9], 3.28; in [10], 1.92; in [11] it was 3.93; in assay [12] it was 1.23. Besides, the PBM binding z-score in assay [13] was 1.92; in assay [14], 3.69; in assay [15], 4.35; in [16], 2.19; in assay [17], 4.44; in [18] it was 1.85. In assay [19], this sequence returned a PBM binding z-score of 4.04.

For ACTAGTTGGTCAGCTGAGGTCACACAAAATTCGG, the PBM binding z-score came out at 4.18 in [1]; 3.22 in [2]; 2.26 in assay [3]; 0.719 in assay [4]; 3.85 in [5]; 1.45 in [6]. Moreover, the PBM binding z-score in assay [7] was 2.46; in [8], 0.399; in assay [9], 1.64; in [10], 1.6; in assay [11] it was 2.89; in assay [12], 0.792. In addition, the PBM binding z-score came out at 0.409 in [13]; 3.4 in [14]; 5.63 in assay [15]; 2.18 in [16]; 4.78 in [17]; 1.17 in assay [18]. In assay [19], this sequence had a PBM binding z-score of 3.87.

With ACTCGGAGGACAAAGGTAAGAGCTACGCCAGTGA, the PBM binding z-score in assay [1] is -0.107; in assay [2], -0.113; in [3] it was -0.383; in assay [4] it was -0.762; in [5] it was 1.12; in assay [6], 2.52. Also, the PBM binding z-score in assay [7] was 3.87; in assay [8], 1.74; in assay [9], 3.83; in assay [10], 0.286; in [11], -0.0365; in assay [12] it was -0.619. For the same sequence, the PBM binding z-score in assay [13] was -1.09; in [14], 0.21; in assay [15], -0.339; in [16] it was -0.386; in assay [17], -0.0753; in [18], -0.128. The same sequence gave a PBM binding z-score in [19] of 1.17.

For the sequence TGTCAAAGTTCTAAGGTAACGTAAGTATCCACAC, the PBM binding z-score in assay [1] was 0.449; in [2] it was 0.196; in assay [3], -0.388; in assay [4] it was -0.268; in assay [5], 0.624; in [6] it was 0.871. Also, the PBM binding z-score was 1.41 in [7]; 0.457 in assay [8]; 1.15 in assay [9]; -0.558 in assay [10]; 1.37 in assay [11]; 1.07 in assay [12]. Besides, the PBM binding z-score in [13] was 0.895; in [14] it was 0.299; in assay [15] it was 0.23; in [16], 0.0534; in [17], 1.09; in assay [18] it was 0.0558. In [19], the PBM binding z-score was determined as 0.779.

On to ATGGAAAGGTCGTGAGGTGAGTATACAGAAAGGC, for which the PBM binding z-score was determined as 5.97 in assay [1]; 4.01 in [2]; 0.412 in [3]; 1.01 in assay [4]; 5.3 in [5]; 4.74 in assay [6]. Further, the PBM binding z-score in assay [7] stood at 4.66; in [8] it was 1.89; in [9], 3.12; in assay [10], 0.309; in [11] it was 2.67; in assay [12], 0.977. In addition, the PBM binding z-score came to 1.59 in [13]; 2.23 in assay [14]; 3.42 in [15]; 1.13 in assay [16]; 4.64 in assay [17]; 1.17 in assay [18]. Moreover, the PBM binding z-score in assay [19] came to 4.41.

Take ATATGTAGGTTAGCGGGGGTCATTCAGACTAGGC: the PBM binding z-score in assay [1] turned out to be 5.82; in assay [2], 5.95; in assay [3] it was 3.96; in assay [4], 8.88; in [5], 5.81; in assay [6], 6.96. Further, the PBM binding z-score was found to be 6.71 in assay [7]; 4.14 in assay [8]; 6.07 in assay [9]; 7.07 in assay [10]; 6.87 in [11]; 5.31 in assay [12]. The PBM binding z-score in assay [13] came out at 9.65; in assay [14], 3.57; in assay [15] it was 6.34; in assay [16], 3.48; in assay [17], 5.77; in assay [18] it was 1.94. This sequence also displayed a PBM binding z-score in assay [19] of 3.55.
